This is a sample that favours compounds with a hit; in the whole collection about 3.9% have one here.
DRV1 agonist: GPR32 (DRV1) agonism, beta-arrestin recruitment. O75388. CHO-K1 GPR32 beta-arrestin PathHunter luminescence, 90 min; zero percent set by DMSO-only wells. activation, % at 76.9 µM. 2.5% of 48,000 active. AID 1346428;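 active = activation of at least 60% and not above a set upper limit, about 1 call in 100 departs from these limits; inconclusive = activation of 40% to 60%, or above that upper limit; inactive = activation under 40%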
Target sequence (O75388 whole entry, looked up): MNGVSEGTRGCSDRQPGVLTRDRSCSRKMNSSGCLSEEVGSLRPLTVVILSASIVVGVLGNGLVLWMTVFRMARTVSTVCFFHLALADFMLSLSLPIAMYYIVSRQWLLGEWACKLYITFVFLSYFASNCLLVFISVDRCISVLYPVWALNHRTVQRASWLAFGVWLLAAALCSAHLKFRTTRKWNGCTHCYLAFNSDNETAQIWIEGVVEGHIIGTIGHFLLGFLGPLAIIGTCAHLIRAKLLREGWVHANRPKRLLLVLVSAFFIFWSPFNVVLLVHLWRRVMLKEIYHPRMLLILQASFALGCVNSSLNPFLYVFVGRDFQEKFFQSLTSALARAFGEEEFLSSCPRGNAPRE
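Cells are plated overnight, treated with compounds in DMSO for 90 minutes at 37 °C, and developed with PathHunter detection reagent for 1 hour before luminescence is read; signal reflects beta-arrestin binding to GPR32 in engineered CHO-K1 cells.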
p53null 32C kill: kills p53 null cells at the permissive temperature | H1299-neo p53 null cells, ATP luminescence, 24 h, 32C | AID 903 | Potency, µM (doses to about 46.1 µM), actives largely listed as cytotoxic | 0.62% of 55,000 active; note: nearly all actives have a fitted effect of over 55% in size
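ATP-content luminescence in p53-null H1299-neo cells after 24 h compound exposure (up to 46 uM) at 32C permissive temperature; 0% and 100% killing set by DMSO and 100 uM tamoxifen; Hill-equation AC50.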
HTT-AS act: activators of huntingtin-antisense promoter activity. 0.24% of 48,000 active. Potency, µM (titrated, usually from 57.5 µM), actives largely listed as activators. AID 1508624. HEK293 HTT-AS promoter firefly luciferase reporter, 24 h; response scale: percent change from vehicle, -100% = no light; note: nearly all actives have a fitted effect of over 55% in size
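HEK293 Fluc reporter, 2,500 cells/well, 24 h pre-culture; cpds up to 57.5 uM final, 24 h 37 degrees C; Dual-Glo, 10 min RT; normalized vehicle = 0%, zero RLU = -100%.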
HTT promoter inh: HTT promoter inhibition; HEK293 HTT promoter firefly luciferase reporter, 24 h; Potency, µM (series often up to 57.5 µM), hits mostly inhibitors; 0.93% of 48,000 active; AID 1508623; note: nearly all actives have a fitted effect of over 50% in size
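Firefly luciferase signal from promoter-reporter HEK293 cells was scaled between vehicle (0%) and zero RLU (-100%). Compounds were tested at final concentrations of up to 57.5 uM over 24 h at 37 degrees C. PTC124 at 50 uM final served as control inhibitor.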
p53null 39C kill: selectivity test: cytotoxicity in p53 null cells, nonpermissive temperature | AID 904 | H1299 p53-null (neo) cells, 39C, ATPlite viability, 24 h | 0.97% of 55,000 active | Potency, µM (top dose mostly 46.1 µM), most hits filed as cytotoxic; note: nearly all actives have a fitted effect of over 50% in size
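Concentration-response (up to 46 uM) was run for 24 h at the nonpermissive 39C on H1299-p53A138V or H1299-neo cells. ATP content was measured with ATPlite luminescence. AC50 values were Hill-modeled after normalizing between DMSO and 100 uM tamoxifen killing.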
Large screens that a line does not name were inactive; ! = not active in a repeat. Unless noted, calls come from the whole dose curve; as a rule, active = well fitted curve in the direction sought with a large enough effect; inconclusive = small, poorly fitted or top-dose-only effect, or another doubt; inactive = no such curve, though single readings can be large; an effect the other way counts as inactive or inconclusive.

CCCOCc1cc(CN2CCN(c3ccccc3OC)CC2)c(O)c2ncccc12	p53null 32C kill 16µM, HTT promoter inh inconclusive, p53null 39C kill 3.2µM
Cc1ccc(CNC(=O)c2cc3c(s2)-c2ccc(Cl)cc2SC3)cc1	DRV1 agonist 105.9
NC(=O)c1cc(S(=O)(=O)N2CCN(c3ccc(F)cc3)CC2)cs1	HTT promoter inh inconclusive
COc1ccc(Cn2c(C(=O)O)c(CNC3CCCC3)c3ccc(OC)cc32)cc1	none
Cc1ccc(C2C=C(c3ccccc3)Nc3nc(NS(=O)(=O)c4ccc(C)cc4)nn32)cc1 (configuration not stated)	DRV1 agonist 94
CN(c1ncccc1CNc1nc(Nc2ccc3c(c2)CC(=O)N3)ncc1C(F)(F)F)S(C)(=O)=O	HTT promoter inh inconclusive (no result: DRV1 agonist, p53null 32C kill, p53null 39C kill)
C#CC(C)(CC)NC(=O)Cn1nnc(-c2ccc(OCc3ccccc3C)cc2)n1 (configuration not stated)	DRV1 agonist 62
N#C/C(=C1\SCC(c2ccccc2Cl)S1)n1ccnc1 (configuration not stated)	none (no result: p53null 32C kill, p53null 39C kill)
O=C(CCn1cnc2onc(-c3ccc(F)cc3)c2c1=O)Nc1ccc(F)c(Cl)c1	HTT promoter inh 22µM, p53null 39C kill inconclusive
CC(=O)Nc1ccc(S(=O)(=O)NCC2CCC(C(=O)NCc3ccccc3Cl)CC2)cc1 (configuration not stated)	none
COc1ccc(Cn2c(C(=O)O)c(CNCc3ccc(C)o3)c3ccc(OC)cc32)cc1	DRV1 agonist 74.6
c1nc(N2CCCC2)c2[nH]cnc2n1	none (no result: DRV1 agonist, HTT-AS act, HTT promoter inh)
COc1ccc(Cn2c(CO)cnc2SCc2ccc(C)cc2)cc1	HTT-AS act inconclusive
O=c1cc(-c2cccc3c2Sc2ccccc2S3)oc(N2CCOCC2)c1	HTT promoter inh inconclusive (no result: DRV1 agonist, p53null 32C kill, p53null 39C kill)
Cc1cc(S(=O)(=O)Nc2ccc(O)c(Sc3nc4ccccc4s3)c2)ccc1Cl	DRV1 agonist 101
Cc1cccc(N2CCN(C(=O)C3CCN(S(=O)(=O)c4c(C)noc4C)CC3)CC2C)c1 (configuration not stated)	DRV1 agonist 108, HTT promoter inh inconclusive
COc1ccc2c(CNCc3ccc(C)o3)c(C(=O)O)n(Cc3ccccc3C)c2c1	p53null 39C kill inconclusive
N#Cc1c(O)c2c(-c3ccc(-c4ccccc4O)cc3)csc2[nH]c1=O	none (no result: DRV1 agonist, p53null 32C kill, p53null 39C kill)
CCOc1ccc(C(=O)Nc2onc3c2CCCC3)cc1	p53null 32C kill 6.3µM, HTT-AS act inconclusive, p53null 39C kill 4µM
CCc1ccccc1-n1nnc(-c2nc(-c3ccccc3F)no2)c1C	p53null 32C kill inconclusive
CC(C)CC(=O)OCc1cc(=O)n2nc(C3CCCCC3)sc2n1	DRV1 agonist 71
CC(Sc1nc2ccccc2n1C)C(=O)NC(c1ccccc1)c1ccccc1 (configuration not stated)	none (no result: DRV1 agonist, HTT-AS act, HTT promoter inh)
CCn1c(C(=O)N(C2CC2)C2CC2)cc2c3c(ncn3C)c(Nc3cc(C)n(C)n3)nc21	none (no result: DRV1 agonist, p53null 32C kill, p53null 39C kill)
CC1=C(/C=C/C(C)=C/C=C/C(C)=C/C(=O)Nc2ccc(O)cc2)C(C)(C)CCC1	DRV1 agonist 84.2! (no result: p53null 32C kill, p53null 39C kill)
Cc1cc(Nc2nc(N[C@@H](C)c3ccc(F)cc3)c(C#N)cc2F)n[nH]1	HTT promoter inh inconclusive (no result: DRV1 agonist, p53null 32C kill, p53null 39C kill)
CSc1ccc(CCNC(=O)C(C)n2nc(C)c3c(C)n(-c4ccccc4)nc3c2=O)cc1 (configuration not stated)	HTT promoter inh inconclusive
CN(C)c1ccc2cc(C(=O)N[C@@H](CCCN=C(N)CCl)C(=O)NCc3ccccc3)ccc2c1	none (no result: DRV1 agonist, p53null 32C kill, p53null 39C kill)
Clc1cccc(-n2ncc3c(N4CCCCCC4)ncnc32)c1	p53null 32C kill inconclusive, HTT promoter inh inconclusive
COc1ccc(-c2nc(CSCC(=O)N3CCN(c4cc(Cl)ccc4C)CC3)c(C)o2)cc1	HTT promoter inh 13µM
OCc1cnc(SCc2ccccc2F)n1Cc1ccc(F)cc1	DRV1 agonist 94
Cn1cc(C2=C(c3c4n(c5ccccc35)CCC(CN)C4)C(=O)NC2=O)c2ccccc21 (configuration not stated)	HTT promoter inh inconclusive (no result: DRV1 agonist, p53null 32C kill, p53null 39C kill)
Cc1cc(OCCOCC[N+](C)(C)Cc2ccccc2)ccc1C(C)(C)CC(C)(C)C	HTT promoter inh inconclusive (no result: p53null 32C kill, p53null 39C kill)
COc1ccc(N2CCN(CC(O)COc3c(OC)cccc3OC)CC2)cc1 (configuration not stated)	HTT promoter inh inconclusive
Cc1cccc(N2CCN(C(=O)C3CCN(c4ncnc5c4nc4n5CCCCC4)CC3)CC2C)c1 (configuration not stated)	HTT promoter inh 25µM, p53null 39C kill inconclusive

Assay outcomes deposited in PubChem by National Center for Advancing Translational Sciences (NCATS).
